Screening results from PubChem BioAssay.
Rab9 prom act: Rab9 promoter activation | Huh7 Rab9 promoter-luciferase reporter, luminescence, 24 h | Potency, µM (top dose mostly 9.22 µM), most hits filed as activators | hit rate 2.8% among 320,000; also: nearly all actives have a fitted effect of over 60% in size
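Luciferase signal after 10 min detection reagent at ambient indicates Rab9 promoter upregulation; stably transfected Huh7 cells were treated 24 h with compound in DMSO at 37 °C, 5% CO2.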
FLuc counter: counter-screen for miR-21 project: firefly luciferase inhibitors or activators | hit rate 6.9% among 360,000 | purified FLuc, Km substrates, luminescence inhibition | P08659 | Potency, µM (series often up to 57.5 µM), usual class: inhibitors; also: nearly all actives have a fitted effect of over 55% in size
Target sequence (P08659 whole entry, looked up): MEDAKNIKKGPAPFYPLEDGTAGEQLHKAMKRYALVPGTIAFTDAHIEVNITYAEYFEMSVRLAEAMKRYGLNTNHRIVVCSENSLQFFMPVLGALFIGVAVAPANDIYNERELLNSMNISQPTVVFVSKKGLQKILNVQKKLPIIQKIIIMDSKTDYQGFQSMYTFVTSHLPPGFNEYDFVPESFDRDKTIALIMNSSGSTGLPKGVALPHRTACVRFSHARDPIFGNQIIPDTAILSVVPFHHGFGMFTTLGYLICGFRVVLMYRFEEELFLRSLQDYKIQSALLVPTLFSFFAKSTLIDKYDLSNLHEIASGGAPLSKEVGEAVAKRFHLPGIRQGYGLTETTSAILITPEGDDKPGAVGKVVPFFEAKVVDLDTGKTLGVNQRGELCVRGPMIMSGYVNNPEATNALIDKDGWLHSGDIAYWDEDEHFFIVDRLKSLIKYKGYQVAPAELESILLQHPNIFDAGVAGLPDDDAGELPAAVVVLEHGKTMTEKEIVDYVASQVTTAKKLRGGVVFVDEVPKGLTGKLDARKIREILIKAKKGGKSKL
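Biochemical qHTS of compounds, final roughly 60 µM downward over six points, against 10 nM purified firefly luciferase using Km concentrations of substrates (10 uM D-luciferin, 10 uM ATP) in Tris acetate pH 7.5 buffer; luminescence output.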
SMN2 splice enh: increases expression of the SMN2 splice variant; Potency, µM (titrated, usually from 46.1 µM), usual class: activators; HEK293 SMN2-luciferase splicing reporter, luminescence, 30-36 h; hit rate 2.8% among 210,000; also: nearly all actives have a fitted effect of over 55% in size
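qHTS luciferase splicing reporter: luminescence rises when SMN2 exon 7 is included in transfected HEK293 cells. Compound exposure lasted 30-36 h at 37C, with 4.5 mM final sodium butyrate as control, followed by a ONE-Glo read.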
ELG1 genotoxic: genotoxicity induction in ELG1-luciferase HEK293T cells | hit rate 1.3% among 330,000 | Potency, µM (doses to about 46 µM), most hits filed as activators | HEK293T ELG1-luciferase reporter, luminescence, 16 h; also: nearly all actives have a fitted effect of over 60% in size
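Cells (2,000/well) expressing the ELG1-luciferase fusion are dosed by pin tool and kept 16 hr at 37 °C, 5% CO2. Signal comes from ONE-Glo luciferase reagent after 30 min at room temperature.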
ELG1 DNA repair: ELG1-dependent DNA repair inhibition; HEK293T ELG1-luciferase reporter, luminescence, 16 h; DNA damage induced by 5-fluorouridine; Potency, µM (highest dose often 46.1 µM), most hits filed as inhibitors; hit rate 2.3% among 330,000; AID 504467; also: nearly all actives have a fitted effect of over 55% in size
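Cells (2,000 per well) received 5-fluorouridine plus test compound or DMSO and were incubated 16 hr at 37 °C, 5% CO2. Luciferase activity was read by luminescence 30 min after ONE-Glo addition; signal suppression marked inhibition of damage-induced ELG1 function.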
NPC1 prom act: activators of NPC1 promoter. Huh7 NPC1 promoter luciferase reporter, 24 h. hit rate 2.4% among 320,000. Potency, µM (titrated, usually from 9.22 µM), most hits filed as activators; also: nearly all actives have a fitted effect of over 60% in size
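Stably transfected Huh7 (NPC1 promoter→luciferase), 1500 cells/well in Opti-MEM + 10% FBS, 2 h settle, then compound 24 h at 37 °C. Luminescence after 10 min with Amplite reagent.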
Hits are given with their value; . = inactive; ? = inconclusive; / = no result shown; ! = not confirmed by another sample; [ ] = dose if it differs, or a comment. This is a sample that favours compounds with a hit; in the whole collection about 9.4% have one here. Calls follow the shape of the dose curve; as a rule, active = well fitted curve in the direction sought with a large enough effect; inconclusive = small, poorly fitted or top-dose-only effect, or another doubt; inactive = no such curve, though single readings can be large; an effect the other way counts as inactive or inconclusive.

SMILES	Rab9 prom act	FLuc counter	SMN2 splice enh	ELG1 genotoxic	ELG1 DNA repair	NPC1 prom act
O=C(CSc1ncnc2c1cnn2-c1ccc(F)cc1)NCC1CCCO1 (configuration not stated)	.	.	/	.	.	.
Cc1ccc(-c2nnc(Nc3ccc(O)cc3)c3ccccc23)cc1S(=O)(=O)NC(C)(C)CO	/	19µM	.	/	/	/
O=C(/C=C/c1ccc([N+](=O)[O-])s1)N1CCCC1	.	.	.	.	14.6µM	.
NNCCc1ccccc1	14.1µM!	?	.	.	?	.
Cc1cccc(NS(=O)(=O)c2nnc(NC(=O)C3CCCCC3)s2)c1	.	6.7µM!	/	.	.	.
CC[n+]1ccccc1/C=C1\Sc2ccc(C)cc2N1C	.	.	/	.	2.06µM	.
CCc1ccc(NCc2cc3cc4c(cc3n(CC(=O)Nc3ccccc3Cl)c2=O)OCO4)cc1	/	.	/	/	/	/
COc1ccc(Cl)cc1NC(=O)CN(C)C(=O)c1n[nH]c2ccccc12	.	.	/	.	8.2µM	.
CC(C)(C)c1nc2scc(-c3ccc(Br)cc3)c2c(=O)o1	.	.	.	.	?	.
CCC(C)NC(=O)CSc1nc2cc3c(cc2c(=O)n1CCCC(=O)NCCc1ccc(OC)c(OC)c1)OCO3 (configuration not stated)	/	.	/	/	/	/
CCCCCC(=O)OCCc1c(C)nc2nc[nH]n2c1=O	.	.	.	.	.	.
CC1CCc2sc(C(=O)Nc3ccc(N4CCOCC4)cc3)cc2C1 (configuration not stated)	.	?	.	.	?	.
CCOC(=O)Nc1sc2c(c1C#N)CCCC2	4µM	15µM	.	15µM	?	?
CC1=C(C(=O)Nc2ccccc2)C(c2ccc(C)o2)n2c(s/c(=C/c3ccccc3)c2=O)=N1 (configuration not stated)	.	.	.	.	21µM	.
CC(C)(C)OC(=O)N1CCC[C@H]1C(=O)O	.	.	/	.	?	.
O=C(c1cc(-c2ccco2)nc2ccccc12)N1CCN(c2ccc(F)cc2)CC1	.	19µM	.	.	?	.
COCCCNc1nc(NCc2ccccc2OC)c2cnn(C)c2n1	/	.	/	/	/	/
Cc1ccc(C)c(N2CCN(S(=O)(=O)c3ccc(F)c(C(=O)Nc4ccc(Cl)cc4Cl)c3)CC2)c1	/	.	/	/	/	/
COc1cc(/C=N/N=C2/NC(=O)C(Cc3ccccc3)S2)ccc1O (configuration not stated)	.	2.4µM	.	.	?	.
COc1ccc2c(c1)CC/C2=N\OC(=O)c1ccccc1OC	.	3µM	.	?	?	.
O=C(NC(=S)Nc1cccc(S(=O)(=O)NC2=NCCC2)c1)c1cc(-c2ccco2)nc2ccccc12	.	19µM	/	.	?	.
CCOC(=O)c1cccc(NC(=O)c2cc3ccccn3n2)c1	/	3.01µM	/	/	/	/
COc1ccc2oc(C(=O)NN3C(C)CCCC3C)c(C)c2c1 (configuration not stated)	.	.	.	.	.	.
CC(=O)N1CCN(c2ccc(NC(=O)c3ccc4c(c3)OCCO4)cc2Cl)CC1	.	6.01µM	/	.	?	.
Cc1cccc(NC(=O)Nc2ccc(C#N)cc2)n1	.	.	11.2µM	.	.	.
SMILES	Rab9 prom act	FLuc counter	SMN2 splice enh	ELG1 genotoxic	ELG1 DNA repair	NPC1 prom act
CCc1ccc(OCC(=O)NCC(c2ccc(OC)cc2)N2CCOCC2)cc1 (configuration not stated)	/	.	/	/	/	/
Cc1cc(C)nc(SC2=CS(=O)(=O)c3ccccc32)n1	.	.	?	.	?	.
COc1ccc(-n2c(-c3ccc(Cl)cc3)cc3c2CC(C)(C)CC3=O)c(OC)c1	/	.	.	/	/	/
COCCn1c(SCC(=O)c2ccc3c(c2)OCCO3)nnc1-c1ccco1	.	.	.	.	.	.
NC(=O)C1CCN(c2nc(-c3ccc4ccccc4c3)cs2)CC1	?	12µM	/	.	?	2µM
CC(C)(C)c1ccc(/C=C/C(=O)Nc2cccnc2)cc1	1.1µM	2.7µM	/	2.3µM	?	2µM
CC(=O)Nc1ccc(-c2cc(-c3ccccc3)nc(-c3ccccc3)n2)cc1	.	.	.[1.84 µM]	.	?	.
COc1ccc(-c2cc(C(=O)Nc3cc(C)ccc3O)no2)cc1	.	.	/	21µM	?	?
Cc1ccc(N=C2NC(=O)/C(=C/c3cccn3C)S2)cc1	?	3.38µM	/	23.1µM	?	?
O=C(CSc1cn(CCNC(=O)c2ccccc2F)c2ccccc12)Nc1ccc(F)cc1	/	.	.	/	/	/
CCN1/C(=C/C=C/C=C/C=C/c2sc3ccccc3[n+]2CC)Sc2ccccc21	.	?	/	.	?	.
C[C@@H]1CN(C(=O)c2cc(COc3cccc(C(F)(F)F)c3)on2)C[C@H](C)O1	.	.	/	.	15µM	.
Cc1nn(C)c(C)c1C(C)NC(=O)c1cc(COc2ccc(F)c(F)c2)on1 (configuration not stated)	?	21.3µM	/	.	?	?
CCCn1c(=O)c(C(=O)N/N=C/c2ccc(F)cc2)c(O)c2ccccc21	.	.	/	.	.	.
Cc1cccc(CSc2ncc(Cl)c(C(=O)Nc3sc4c(c3C(N)=O)CCCC4)n2)c1	/	.	.	/	/	/
CN(CC(=O)Nc1ccc(F)cc1)C(=O)c1cn(-c2ccccc2)nc1-c1cccs1	.	?	/	.	?	.
O=S1(=O)C=C(Sc2nnc(-c3ccccc3)o2)c2ccccc21	.	30µM	.	.	16µM	.
CC(C)c1cc(CNC(=O)CCc2nnc(CCCc3ccccc3)o2)on1	.	?	?	?	?	.
Cc1ccccc1C(=O)N1CCN(CCc2ccccn2)CC1	/	.	/	/	/	/
O=C(COc1ccc(F)cc1)Nc1ccccc1N1CCOCC1	.	.	/	.	.	.
COc1ccc(S(=O)(=O)c2c(O)c3ccc(C(=O)Nc4cccc(F)c4)cc3[nH]c2=O)cc1	.	?	/	.[9.26 µM]	.	.
CCC(=O)NCCc1nc2cc(NC(=O)c3ccc(OC)cc3)ccc2n1C	?	17µM	13µM	8.9µM	?	?
COc1ccc(-c2csc3ncnc(N4CCN(c5ccccc5Cl)CC4)c23)cc1	.	.	/	.	13µM	.
COc1cc(/C=C2/NC(=O)N(c3cccc(Cl)c3)C2=O)ccc1O	.	.	/	.	.	.
CCn1nnnc1SCC(=O)c1ccc(C)cc1	?	15µM	.	?	?	?
Cc1ccc(CNC(=O)C2CCN(S(=O)(=O)c3cc(-c4noc(C)n4)ccc3C)CC2)cc1	/	.	/	/	/	/
Cc1cccc(Nc2nc(-c3cccs3)cs2)n1	2.5µM	2.1µM	1.4µM	?	?	?
CCOc1ccccc1/C=N/Nc1ccccc1[N+](=O)[O-]	3.55µM	?	/	.	?	?
CN(C(=O)c1ccco1)c1nnc(-c2ccc(F)cc2)s1	3.2µM	6.7µM	/	?	?	2.2µM
